# aSyn UTR act: Activators working through SNCA 5'UTR binding (MLPCN) | alpha-synuclein 5'UTR reporter, activators screen | activity score, % (tested at 7.5 µM), hits read low | 300,000 compounds, 7.1% hits; in the data active = activity score below about -60%
# Starred values were filed as active, the others as inactive. The list is a sample of the results.
SMILES,aSyn UTR act
CCOC(=O)c1ccccc1NC1c2ccccc2C(=O)N1c1ccc(C)cn1 (stereo not given),-85.3*
O=C(Nc1ccc(N2CCCCC2)cc1)c1ccc(F)cc1,-79.7*
O=[N+]([O-])c1ccc(-c2csc(N3CCCCCC3)n2)cc1,-77.6*
CC1CC(C)CN(C(=O)/C=C/c2ccc([N+](=O)[O-])s2)C1 (stereo not given),-96.7*
O=C(Nc1ccccc1)Nc1ccccc1Br,-93.6*
Clc1cccc(Nc2nc(-c3cccnc3)cs2)c1,-270.8*
Cc1ccc2[nH]c3c(NCc4ccccc4)ncnc3c2c1,-94.8*
Cc1[nH]c(C)c(C(=O)/C=C/c2ccc([N+](=O)[O-])cc2)c1C,-232.0*
C=CCNc1ncnc2c1cnn2-c1cccc(C)c1,-133.1*
CN(C)c1ccc(N=Nc2ccccc2C(=O)OCC(=O)N(C)C2CCCCC2)cc1,-134.8*
Nc1c2c(=O)oc(-c3ccccc3)cc2nn1-c1ccccc1,-181.5*
Cc1ccc(CN(C(=O)c2cc3ccccc3oc2=O)C2CCS(=O)(=O)C2)cc1 (stereo not given),-104.1*
O=C(/C=C/c1cccc(Cl)c1)c1ccc([N+](=O)[O-])o1,91.2
O=C(COc1ccc(Cl)cc1Br)Nc1ccncc1,-146.5*
C(=N\Nc1nc(-c2ccccc2)cs1)/c1cccnc1,-338.9*
CCCCC(=O)Nc1cccc(-c2cn3ccccc3n2)c1,-77.9*
O=C(Nc1nc(-c2ccccn2)cs1)C12CC3CC(CC(O)(C3)C1)C2,-68.2*
Cc1cc(=O)oc2cc(NC(=O)c3cccc(S(=O)(=O)N(C)C)c3)ccc12,-111.5*
O=[N+]([O-])c1cccc2ccc(/C=C/c3ccc(F)cc3)nc12,-291.1*
CCC(C)N(CC(=O)Nc1cccc(C)c1C)C(=O)CCl (stereo not given),-88.3*
CC(=O)c1c(C)[nH]c(C(=O)OCc2cccc(C)c2)c1C,-89.6*
CC(=O)Oc1ccc(-c2csc(Nc3ccc(Cl)cn3)n2)cc1,-135.1*
CCOc1ccc(CC(=O)Nc2ccc(NC(=O)c3ccco3)cc2)cc1OCC,65.9
O=C(Nc1cccc([N+](=O)[O-])c1)Nc1ccc2c(c1)OCCO2,-129.0*
O=[N+]([O-])c1ccc(CSc2nc3ccccc3[nH]2)cc1,-114.2*
SMILES,aSyn UTR act
C=CCNCCCCOc1ccc(OCc2ccccc2)cc1,-79.8*
Cc1ccc(NC(=O)NCCCN2CCCC2=O)cc1Cl,-66.4*
CCCCCCNC(=O)Nc1ccccc1,-88.4*
COc1ccc(NC(=O)c2nc3nccc(C)n3n2)cn1,-72.3*
CCOc1nc(C)ccc1-c1noc(-c2ccco2)n1,-79.0*
O=C(Nc1ccc2c(c1)OCCO2)NC12CC3CC(CC(C3)C1)C2,-194.9*
Fc1cccc2sc(Nc3nnc(-c4ccco4)o3)nc12,-109.1*
Cc1cc(C(=O)CNCc2ccco2)c(C)n1-c1ccc(F)cc1,-105.9*
O=C(CCS(=O)(=O)c1ccccc1)N1CCN(c2ccccc2)CC1,-77.7*
O=C(Nc1nccs1)c1ccc([N+](=O)[O-])cc1,-75.0*
O=C(Nc1ccc(N2CCCC2)cc1)c1cc(Cl)ccc1Cl,-241.2*
CC(=O)c1cccc(NC(=O)c2sc(Cl)nc2C)c1,-65.4*
CCOc1ccc(OCc2ccc(C(=O)N3CCCC(C)C3)cc2)cc1 (stereo not given),-63.0*
COc1ccc2[nH]c(=O)c(CN(Cc3cccs3)S(=O)(=O)c3cccc4nsnc34)cc2c1,75.9
C=CCSc1ncc(-c2ccccc2)cn1,-159.7*
O=C(CSc1ncccc1-c1nc2ccccc2[nH]1)N1CCc2ccccc21,-116.8*
O=[N+]([O-])c1cc(Cl)cc2c1nc(NCCO)c1ccccc12,-206.7*
O=C(NC(=S)Nc1ccccn1)c1ccco1,-172.9*
COC(=O)c1sc2nc3c(cc2c1N)CCCC3,-143.1*
O=C(Cn1ncc(N2CCOCC2)c(Cl)c1=O)c1ccc(Cl)cc1,-105.3*
O=C(N/N=C/c1cc([N+](=O)[O-])ccc1O)c1cc(-c2ccccc2)nc2ccccc12,81.3
Cc1ccc2sc(-c3ccc(NC(=O)c4cc(-n5cnnc5)ccc4Cl)cc3)nc2c1,-152.9*
O=C(/C=C/c1ccc(Cl)cc1Cl)Nc1ccncc1,-279.5*
Cc1ccc(C(=O)/C=C/Nc2ccccn2)cc1,75.3
CN(C(=O)c1ccco1)c1nc(-c2ccc(F)cc2)cs1,-146.2*
SMILES,aSyn UTR act
Cc1cc(C)c(NC(=O)CC(=O)c2ccccc2)c(Cl)c1,-92.9*
Cc1ccc(CNc2ccc(N3CCOCC3)cc2)cc1,-107.5*
CC1CC(C)CN(CCCNC(=O)c2ccc3nc(N4CCOCC4)sc3c2)C1 (stereo not given),-113.2*
O=C(NCc1cccs1)c1cc(-c2cccc(Cl)c2)on1,-76.6*
Cc1ccc2c(Cl)c(C(=O)Nc3ccc4c(c3)OCO4)sc2c1,-148.3*
CCc1nnc(NC(=O)Nc2ccc(Cl)cc2)s1,-66.2*
C=C(C)CNC(=O)c1ccc2nc(Cc3ccc(OC)cc3)oc2c1,-178.1*
Brc1ccc(-c2csc(N3CCC(c4ccccc4)C3)n2)cc1 (stereo not given),-85.7*
O=C(Nc1nccs1)c1ccc(N2CCOCC2)c([N+](=O)[O-])c1,-80.2*
CCCNC(=O)c1ccc(N2CCC3(CC2)CC(c2ccccc2)=NO3)c(NC(=O)c2ccccc2)c1,59.4
COc1ccc(/C=C/C2=NNC(=O)CC2)cc1,59.6
COc1ccc(NC(=O)CSc2ccccn2)c([N+](=O)[O-])c1,-72.5*
Cc1ccc(NC(=S)NC(=O)C2CC2)c(C)c1,-119.3*
O=C(Nc1ccc(Cl)cc1)OCc1cncs1,-118.5*
Cn1cccc1-c1nc2ccc([N+](=O)[O-])cc2[nH]1,-175.0*
COc1c(O)cc2c(c1O)C(=O)CC(c1ccccc1)O2 (stereo not given),-102.3*
CCc1cc(C(=O)Cc2nc3ccccc3[nH]2)c(O)cc1O,-183.4*
CN1N=C(C(=O)N2CCc3c([nH]c4ccccc34)C2c2ccccc2Cl)CCC1=O (stereo not given),-69.0*
c1ccc(-c2onc3cc4c(cc23)OCCO4)cc1,-167.1*
Cc1cc(C)nc(/N=C(\N)N2CCc3ccccc32)n1,-61.7*
N#C/C(=C(/O)c1ccc(Cl)cc1)c1nc2ccccc2[nH]1,-67.3*
COc1ccc(Cn2c(SCc3cc(C)ccc3C)nc3cc(OC)c(OC)cc3c2=N)cc1,54.8
COC(=O)Nc1nc2c(C)cccc2s1,-92.5*
O=C(Nc1ccc2c(c1)OCCO2)C1CCN(C(=O)c2ccc(F)cc2)CC1,-84.5*
Cc1cccc(NC(=O)CSc2nc(C)c(CC(=O)c3ccc(Br)cc3)c(C)c2C#N)c1C,49.1
SMILES,aSyn UTR act
CC(=O)Nc1cccc(-c2csc(Nc3ccc(C)cn3)n2)c1,-65.9*
C/C(=N\Nc1cccc(C(F)(F)F)c1)c1ccc(O)cc1,-76.1*
NC(=Nc1ccccc1)NC(=O)c1nc(Cl)c(N)nc1N,-125.9*
Cc1ccc(NC(=O)CN2CCCCCC2)cc1[N+](=O)[O-],-89.9*
CN1CCc2c(sc(NC(=O)c3ccc([N+](=O)[O-])o3)c2C(N)=O)C1,85.5
Cc1cccnc1NC(=O)c1ccc2c(c1)OCCO2,-172.3*
CCSc1nnc(NC(=O)c2ccc3c(c2)OCO3)s1,-94.1*
Cc1cccnc1NC(=O)Nc1ccc(F)cc1,-144.1*
FC(F)(F)c1ccccc1/C=N/N1CCN(Cc2ccccc2)CC1,-72.2*
COc1ccc(NC(=O)n2nc(OC(=O)c3cccs3)cc2N)cc1,-84.2*
COc1ccc(CNC(=O)CSc2ccsc2[N+](=O)[O-])cc1,-117.3*
O=C(NC1CCCCC1)c1ccc2c(c1)OCO2,-93.3*

# Screening results deposited in PubChem by Broad Institute.
